{"source": "PubChem BioAssay (NCATS)", "note": "Records with an inconclusive call do not appear. Unmarked numbers belong to inactive results. The call rests on the fitted dose curve; in most records, active means well fitted inhibition curve with a large enough effect; inconclusive means small, poorly fitted or top-dose-only effect; inactive means flat fitted curve, though single readings scatter. Where a SMILES comes first, the peptide text is derived from it. The star is where a group is joined. PhAc = O=C(Cc1ccccc1)*"}
{"biological_target": "Calcium and integrin-binding protein 1 (Homo sapiens) (UniProt Q99828)", "sequence (Q99828 whole entry, looked up)": "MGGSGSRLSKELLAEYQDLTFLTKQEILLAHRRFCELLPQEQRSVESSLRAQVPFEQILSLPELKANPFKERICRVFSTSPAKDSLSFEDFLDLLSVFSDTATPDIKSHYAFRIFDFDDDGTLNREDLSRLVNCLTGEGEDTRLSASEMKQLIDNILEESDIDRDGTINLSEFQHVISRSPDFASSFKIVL", "assay": "Primary qHTS for Identification of Calcium Integrin Binding Protein 1 (CIB1) Competitor (AID 1508620);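 further: GST tagged CIB1 binding a fluorescein labelled alphaIIb integrin peptide tracer; top concentration of the series differs between compounds; on the % scale 0 is the no-effect control and ±100 the full control effect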", "settings": "CIB1-GST / FITC-alphaIIb peptide fluorescence polarization; series mostly up to 57.7 µM; activity change, negative = inhibition: at the top concentration", "excerpt": "Assay Provider: Ulhas P. Naik, PhD Sidney Kimmel Medical College Thomas Jefferson University, Philadelphia, PA Primary function of platelets is to maintain hemostasis. At the site of vascular injury, platelets adhere to adhesive proteins such as collagen and von Willebrand factor. Adherent platelets are activated and generate soluble platelet agonists such as thrombin, ADP and thromboxane A2. Following exposure of circulating platelets to these agonists, results in platelet shape change, granule secretion and activation of platelet integrin alphaIIb-beta3. Ligand binding to activated integrin alphaIIb-beta3 triggers outside-in signaling, leading to platelet aggregation, stabilization of platelet plug, and clot retraction. Upon atherosclerotic plaque rupture also causes platelet plug formation, which underlies a number of cardiovascular diseases such as myocardial infraction and stroke. A number of anti-platelet drugs such as aspirin, clopidogrel, prasugrel, vorapaxar, and eptifibatide are currently available to prevent the thrombotic complications. However, these anti-platelet agents have several limitations including inherent variability in individual responses, developing resistance, and serious bleeding side effects. For these reasons they are not suitable for long-term protection. Based on the experiences with current anti-platelet drugs, it appears that the most useful therapeutic approach is to intersect the secondary responses such as integrin outside-in signaling or recruitment of platelets by TxA2 and secreted ADP. Compounds, which can largely preserve the primary hemostatic function of platelets but inhibit secondary response will be most desired therapeutic agents for treatment of cardiovascular disease. CIB1 is a calcium integrin binding protein, which specifically interact with the alphaIIb subunit of integrin alphaIIb-beta3. Binding of CIB1 to alphaIIb regulates the outside-in signaling in platelets, which is needed for thrombus stabilization and thrombus growth. […] Therefore, we propose that discovery of a small molecule that can prevent the association of CIB1 and alphaIIb-beta3 will be a potential anti-platelet agent that can block the thrombus formation without undue effect on hemostasis. Reference: [1] Naik MU, Nigam A, Manrai P, et al. CIB1 deficiency results in impaired thrombosis: the potential role of CIB1 in outside-in signaling through integrin alpha IIb beta 3. J Thromb Haemost.\nPROTOCOL TABLES SEQUENCE No. (1, 2, 3, etc.); […] (e.g., Cells, Incubation, Reagent, etc.); VALUE and DESCRIPTION. 1; Reagent; 3 uL; Protein or buffer (4/3x) 2; Compound; 46 nL; Control inhibitor / compound library 3; Time; 15 min; Room temperature incubation 4; Reagent; 1 uL; Fluorescent labeled peptide (4x) 5; Time; 1000 rpm; Centrifuge 6; Time; 15 min; Room temperature incubation 7; Detection; Ex 480/ Em 540; ViewLux Fluorescence Read NOTES (numbers refer to sequence above) 1; Protein Mixture: C1B1-GST (final concentrations of 1 uM). […] 3; Room temperature incubation. 4; Fluorescent Labeled Peptide: FITC-aIIb (final concentration of 100 nM). Sequence of alphaIIb peptide: Acetyl-[…]-FITC (purity is 95.83%). 5; Centrifuge 1000 rpm (164 g) for 15 seconds. 6; Room temperature incubation. 7; ViewLux Fluorescent Polization Read: excitation = 480(20) / emission = 540(25) S and P; FITC Dichroic mirror."}
{"smiles": "C/C=C/C1OC2=C(C(=O)OC2(C)O)C(O)C1O", "note": "(stereo not given)", "activity change, negative = inhibition": "-4.54% [at 114 µM]"}
{"smiles": "CC(=O)OC/C(=C/C(=O)O)CC[C@@H]1C(C)=CC(=O)[C@@H]2C(C)(C)CCC[C@@]12C", "activity change, negative = inhibition": "-3.09%"}
{"smiles": "CNc1nc(C)nc(N[C@H]2CCC[C@@H](C(=O)NCc3ccc(C#N)cc3C(F)(F)F)C2)n1", "activity change, negative = inhibition": "-2.87% [at 114 µM]"}
{"smiles": "CC1(C)C2CC[C@]3(C)C(C(=O)C=C4[C@H]5C[C@@](C)(C(=O)O)CC[C@]5(C)CC[C@]43C)[C@@]2(C)CC[C@@H]1O", "note": "(stereo not given in full)", "activity change, negative = inhibition": "3.15%"}
{"smiles": "CC/C=C\\[C@H](O)[C@H](O)C1=C(C)C(=O)[C@]2(O1)C(=O)N[C@@](O)(C(=O)c1ccccc1)[C@@H]2O", "activity change, negative = inhibition": "1.31%"}
{"smiles": "CC1=C2CC(=O)C(C)CC/C=C(\\C)CC2OC1=O", "note": "(stereo not given)", "activity change, negative = inhibition": "-3% [at 114 µM]"}
{"smiles": "C/C=C(\\C)C1C(C)=CC2CCC(OS(=O)(=O)O)C(C)C2C1/C=C/C=C/C(=O)O", "note": "(stereo not given)", "activity change, negative = inhibition": "3.42%"}
{"smiles": "C=CC(C)(O)CC/C=C(\\C)COC1O[C@H](CO)[C@@H](O)[C@H](O)[C@H]1O", "note": "(stereo not given in full)", "activity change, negative = inhibition": "-5.57%"}
{"smiles": "COc1cn(-c2ccc(-n3cccn3)cc2F)nc(-c2ccnn2-c2ccccc2)c1=O", "activity change, negative = inhibition": "-4.65% [at 114 µM]"}
{"smiles": "C=C1CCC[C@]2(C)CC[C@@](O)(C(=C)C(=O)O)C[C@@H]12", "activity change, negative = inhibition": "7.1% [at 114 µM]"}
{"smiles": "COc1ccc2[nH]c(S(=O)Cc3ncc(C)c(OC)c3C)nc2c1", "note": "(stereo not given)", "activity change, negative = inhibition": "-0.924% [at 114 µM]"}
{"smiles": "N[C@@H](CC(=O)Nc1ccc(Oc2cc(F)c(F)cc2Br)cc1)C(=O)O", "activity change, negative = inhibition": "-1.55% [at 114 µM]"}
{"smiles": "C/C(=C\\C1CCC(C)C2CCC3(C)OC123)C(=O)O", "note": "(stereo not given)", "activity change, negative = inhibition": "0.986% [at 114 µM]"}
{"smiles": "C/C(CO)=C1/CCC23COC(C2)C(O)(C(=O)O)CCC13", "note": "(stereo not given)", "activity change, negative = inhibition": "-4.13% [at 114 µM]"}
{"smiles": "O=C(O)CC1CCC(c2ccc(NC(=O)c3nnc(Nc4ccc(F)c(F)c4)o3)cc2)CC1", "note": "(stereo not given)", "activity change, negative = inhibition": "3.62% [at 114 µM]"}
{"smiles": "COC(=O)C1=COC(OC2OC(CO)C(O)C(O)C2O)C2C(COC(=O)/C=C/c3ccc(O)cc3)C(O)C(O)C12", "note": "(stereo not given)", "activity change, negative = inhibition": "0.888%"}
{"smiles": "C=C1CC[C@@H]2[C@@](C)(CO[C@@H]3O[C@H](CO)[C@@H](O)[C@H](O)[C@H]3O)[C@H](O)CC[C@@]2(C)[C@@H]1CC/C(C)=C/CO[C@@H]1O[C@H](CO)[C@@H](O)[C@H](O)[C@H]1O", "activity change, negative = inhibition": "-0.265% [at 30.2 µM]"}
{"smiles": "CC(C/C=C/C(C)(C)O)C1CCC(C)(O)C(O)C1", "note": "(stereo not given)", "activity change, negative = inhibition": "-12% [at 114 µM]"}
{"smiles": "C[C@]1(OC(=O)/C=C\\c2ccc(O)cc2)C[C@@H](O)[C@]2(O)C=CO[C@@H](O[C@@H]3O[C@H](CO)[C@@H](O)[C@H](O)[C@H]3O)C12", "note": "(stereo not given in full)", "activity change, negative = inhibition": "-0.138%"}
{"smiles": "C=C1CC[C@@]2(OC1)O[C@H]1CC3[C@@H]4CC=C5C[C@H](O[C@H]6OC[C@@H](O)C(O)[C@@H]6O[C@@H]6O[C@@H](C)[C@H](O)[C@@H](O[C@@H]7O[C@H](CO)[C@@H](O)[C@H](O)[C@H]7O)[C@H]6O)C[C@@H](O)[C@]5(C)C4CC[C@]3(C)[C@H]1[C@@H]2C", "note": "(stereo not given in full)", "activity change, negative = inhibition": "0.758% [at 30.2 µM]"}
{"smiles": "Nc1ncnc2c1ncn2[C@H]1O[C@@H](C(=O)N2CCN(CC(=O)Nc3cccc4c3CNC4=O)CC2)[C@H](O)[C@@H]1O", "activity change, negative = inhibition": "1.71% [at 114 µM]"}
{"smiles": "CCOC(=O)CNC(=O)[C@@H]1CCCN1C(=O)Cc1ccccc1", "note": "(PhAc-Pro-Gly-OEt)", "activity change, negative = inhibition": "6.82% [at 114 µM]"}
{"smiles": "C=C[C@H]1[C@H](O[C@@H]2O[C@H](CO)[C@@H](O)[C@H](OC(=O)/C=C/c3ccc(O)c(OC)c3)[C@H]2O)OC=C2C(=O)OCC[C@]21O", "activity change, negative = inhibition": "2.41%"}
{"smiles": "C=C1CC2C3(C)C(O)CC(=O)C(C)(C)C3C(O)C(OC(C)=O)C2(C)C2C(=O)OC(C)(C(=O)OC)C(=O)C12C", "note": "(stereo not given)", "activity change, negative = inhibition": "-4.86%"}
{"smiles": "C=C1CCC2C(C)(C(=O)OC)CCCC2(C)C1CCC1=CCOC1=O", "note": "(stereo not given)", "activity change, negative = inhibition": "4.16%"}
{"smiles": "C=C1CC2C3(C)C=CC(=O)OC(C)(C)C3CC(OC(C)=O)C2(C)C2C(=O)OC(C)C(=O)C12C", "note": "(stereo not given)", "activity change, negative = inhibition": "-3.68%"}
{"smiles": "C=C[C@H]1[C@H](O[C@@H]2O[C@H](CO)[C@@H](O)[C@H](O)[C@H]2O)OC=C(C(=O)OC)[C@H]1CCO", "activity change, negative = inhibition": "2.55%"}
{"smiles": "C=C1C(O)CCC2(C)CC3(OC)OC(=O)C(C)=C3CC12", "note": "(stereo not given)", "activity change, negative = inhibition": "-1.25% [at 114 µM]"}
{"smiles": "Nc1ncnc2c1C(=O)N(c1ccc(C3CCC(CC(=O)O)CC3)cc1)CCO2", "note": "(stereo not given)", "activity change, negative = inhibition": "2.59% [at 114 µM]"}
{"smiles": "O=[N+]([O-])c1cc(Cl)ccc1S(=O)(=O)N1CCN(Cc2ccccc2)CC1", "activity change, negative = inhibition": "4.41% [at 114 µM]"}
{"smiles": "C/C=C1\\[C@H](O[C@@H]2O[C@H](CO)[C@@H](O)[C@H](O)[C@H]2O)OC=C(C(=O)OCCc2ccc(O)cc2)[C@H]1CC(=O)OCCc1ccc(O)cc1", "activity change, negative = inhibition": "3.23% [at 30.2 µM]"}
{"smiles": "COc1cc(/C=C/C(=O)O[C@@H]2C[C@](O)(C(=O)O)C[C@@H](O)[C@H]2O)ccc1O", "activity change, negative = inhibition": "1.65%"}
{"smiles": "C=CC(C)(O)CC/C=C(\\C)C(=O)O[C@@H]1[C@@H](O)[C@H](OC(C)(C=C)CC/C=C(\\C)C(=O)O[C@@H]2O[C@H](CO)[C@@H](O)[C@H](O)[C@H]2O)O[C@H](CO)[C@H]1OC(=O)/C(C)=C/CCC(C)(O)C=C", "note": "(stereo not given in full)", "activity change, negative = inhibition": "-0.0186% [at 30.2 µM]"}
{"smiles": "CC(C)=CCC[C@](C)(O[C@@H]1O[C@H](CO[C@@H]2OC[C@H](O)[C@H](O)[C@H]2O)[C@@H](O)[C@H](O)[C@H]1O)[C@H]1CC[C@]2(C)[C@@H]1[C@H](O)C[C@@H]1[C@@]3(C)CC[C@H](O[C@@H]4O[C@H](CO)[C@@H](O)[C@H](O)[C@H]4O[C@@H]4O[C@H](CO)[C@@H](O)[C@H](O)[C@H]4O)C(C)(C)[C@@H]3CC[C@]12C", "activity change, negative = inhibition": "-4.96%"}
{"smiles": "CCNC(=O)OC1CCN(c2nncc3cc(OC)c(OC)cc23)CC1", "activity change, negative = inhibition": "-5.86% [at 114 µM]"}
{"smiles": "O=C(O)CCc1cc2ccoc2cc1O[C@@H]1O[C@H](CO)[C@@H](O)[C@H](O)[C@H]1O", "activity change, negative = inhibition": "5.34%"}
{"smiles": "COc1c(-c2ccc(O)cc2)cc(OC)c2c1oc1cc(O)c(OC3OC(CO)C(O)C3O)cc12", "note": "(stereo not given)", "activity change, negative = inhibition": "-0.459%"}
{"smiles": "CC1(C)CCC[C@@]2(C)[C@H]1[C@H](O)C=C(CO)[C@]2(O)CO", "activity change, negative = inhibition": "1.63% [at 114 µM]"}
{"smiles": "CS(=O)(=O)c1ccccc1N1CCN(c2nc3c(c(=O)[nH]2)CSCC3)CC1", "activity change, negative = inhibition": "1.96% [at 114 µM]"}
{"smiles": "C/C(=C\\CCC1(C)C2CC3C(C2)C31C)C(=O)O", "note": "(stereo not given)", "activity change, negative = inhibition": "0.813% [at 114 µM]"}
